CCT modulator: modulators of cytosolic chaperonin (CCT/TRiC) activity; purified chaperonin ATPase assay, HTRF ADP detection, 30 min; activity change, % (test concentration not listed), hits read low; 360,000 tested, 0.3% active; in the data active = activity change below about -30%; note: % is set by controls: 0 for no effect and ±100 for the full control effect
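Enzyme 40 or 20 nM (batch-dependent) in Tris pH 7.4/KCl/MgCl2/DTT; cpd 76 uM single point; ATP 10 uM; 30 min 37 °C; Transcreener ADP HTRF detection, 30 min RT; ratio 665/615.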
gsp ag: gsp mutant agonism; gsp mutant cells, cAMP HTRF, 30 min; AID 624287; Potency, µM (highest dose often 76.9 µM), inactives show at the top dose activation (cAMP increase), usual class: activators; 340,000 tested, 0.13% active; active = well fitted activation curve with a large enough effect; inconclusive = small, poorly fitted or top-dose-only effect, or another doubt; inactive = no such curve, though single readings can be large or run the other way; cell line not stated here;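 note: phosphodiesterase inhibitor Ro 20-1724 added with compounds to block cAMP breakdown; potency is the fitted concentration of half-maximal effect; nearly all actives have a fitted effect of over 60% in size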
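Cells stably selected in G418 were plated at 2000/well, grown 16-24 hr, then given compounds in DMSO with the PDE inhibitor […] (300 uM solution added) for 30 min at 37C; cAMP was read by HTRF.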
RXFP1 ag: activates the human relaxin receptor RXFP1. AID 2676. Potency, µM (top dose mostly 57.5 µM), without a hit: top-dose activation, hits mostly activators. Q9HBX9. 370,000 tested, 0.3% active. HEK293T-RXFP1 cAMP TR-FRET, 30 min; response scale: percent of porcine relaxin response, buffer zero; note: potency is the fitted concentration of half-maximal effect; % is set by controls: 0 for no effect and ±100 for the full control effect; nearly all actives have a fitted effect of over 60% in size
Target sequence (Q9HBX9 whole entry, looked up): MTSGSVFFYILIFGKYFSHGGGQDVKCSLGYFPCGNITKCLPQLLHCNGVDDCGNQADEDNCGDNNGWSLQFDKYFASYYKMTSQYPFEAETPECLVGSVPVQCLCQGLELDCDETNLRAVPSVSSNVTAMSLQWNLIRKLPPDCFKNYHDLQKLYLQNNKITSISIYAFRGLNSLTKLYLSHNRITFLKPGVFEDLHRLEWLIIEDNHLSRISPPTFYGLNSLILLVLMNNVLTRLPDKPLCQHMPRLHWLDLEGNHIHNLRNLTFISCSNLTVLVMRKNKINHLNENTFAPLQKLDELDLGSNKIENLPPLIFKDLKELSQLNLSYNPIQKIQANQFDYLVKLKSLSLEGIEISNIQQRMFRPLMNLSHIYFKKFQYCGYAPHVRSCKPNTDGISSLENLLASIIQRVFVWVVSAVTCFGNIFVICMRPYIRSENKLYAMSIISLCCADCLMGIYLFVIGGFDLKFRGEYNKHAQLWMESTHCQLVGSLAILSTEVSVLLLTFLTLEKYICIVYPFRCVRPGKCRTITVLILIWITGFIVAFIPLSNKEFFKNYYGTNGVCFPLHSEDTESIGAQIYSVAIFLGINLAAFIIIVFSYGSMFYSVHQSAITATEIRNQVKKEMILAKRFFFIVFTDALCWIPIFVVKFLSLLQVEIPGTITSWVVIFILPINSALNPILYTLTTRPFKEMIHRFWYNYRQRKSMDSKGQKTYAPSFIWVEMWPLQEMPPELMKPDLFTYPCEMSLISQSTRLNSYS
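cAMP rise read by TR-FRET after 30 min, 37C compound exposure (up to 58 uM) in RXFP1-transfected HEK293 cells with Ro 20174 present. EC50 from Hill-equation fits, with 29 nM porcine relaxin as 100% and buffer as basal.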
gsp antagonist: antagonizes gsp, the McCune-Albright syndrome mutation | gsp-mutant cells, cAMP HTRF, 30 min | Potency, µM (doses to about 76.9 µM), without a hit: top-dose activity change, negative = inhibition, usual class: inhibitors | 340,000 tested, 0.4% active | AID 624288; calls by dose curve; cell line not stated here;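 note: intracellular cAMP measured with PDE inhibitor Ro 20-1724 present during compound exposure; potency is the fitted concentration of half-maximal effect; % is set by controls: 0 for no effect and ±100 for the full control effect; nearly all actives have a fitted effect of over 65% in size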
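HTRF cAMP measurement after 30 min RT detection following 30 min, 37C compound treatment alongside […] (added as 300 uM solution) in G418-selected cells seeded at 2000/well and grown 16–24 h.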
RXFP1 antagonist: antagonists of human relaxin receptor RXFP1 | 350,000 tested, 0.59% active | activity change, negative = inhibition, % at 57.5 µM | AID 1259400 | HEK293-RXFP1, relaxin-stimulated cAMP HTRF, 30 min; hits give low values;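 active = activity change of -60% or lower, but not beyond a set lower limit; inconclusive = change between -60% and -40%, or beyond the set limit; inactive = change above -40%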; note: % is set by controls: 0 for no effect and ±100 for the full control effect
MmCpn inh: blocks the Methanococcus maripaludis chaperonin Mm-Cpn | Potency, µM (series often up to 76.9 µM), without a hit: at the top dose activity, negative = inhibition, hits mostly inhibitors | AID 504842 | purified Mm-Cpn ATPase, ADP Transcreener TR-FRET | 330,000 tested, 0.031% active; note: potency is the fitted concentration of half-maximal effect; % is set by controls: 0 for no effect and ±100 for the full control effect; nearly all actives have a fitted effect of over 80% in size
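ATP (10 uM final) was added to archaeal chaperonin (25 nM final) after 10 min exposure to test compound at 37°C; after 30 min further incubation, ADP was detected by competitive TR-FRET.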
Active calls of the source: *; ? = inconclusive; . = no result shown; ! = not confirmed by another sample; [ ] = remark or other dose. Shown are actives, neighbours in structure and some others; about 1.2% of the full set was active somewhere. Unless noted, calls come from the whole dose curve; as a rule, active = well fitted curve in the direction sought with a large enough effect; inconclusive = small, poorly fitted or top-dose-only effect, or another doubt; inactive = no such curve, though single readings can be large; an effect the other way counts as inactive or inconclusive.

SMILES	CCT modulator	gsp ag	RXFP1 ag	gsp antagonist	RXFP1 antagonist	MmCpn inh
CCOc1ccc(CCNC(c2nnc(-c3ccccc3)o2)c2ccccc2Cl)cc1OCC (stereo not given)	.	.	4%	.	-23	.
CC(=O)OCC1=C(C(=O)O)N2C(=O)[C@@H](NC(=O)CSc3ccncc3)[C@H]2SC1	2	-7%[15.4 µM]	2%	10%	-92*!	?
COc1ccc(N2CCN(c3ncnc4c3[nH]c3ccccc34)CC2)cc1	1	14%	3%	16µM*	?	.
Cc1ccc(C(=O)Nc2ccc3c(c2)N(C)C(=O)c2ccccc2S3)cc1F	.	.	3%	.	-23	.
O=C(Cn1nc(-c2ccccc2)ccc1=O)Nc1ccc(-n2cnnn2)cc1	-4	3%[15.4 µM]	-4%	45µM*	?	-2%
O=[N+]([O-])c1cc(-c2nc(-c3ccccc3)no2)ccc1NC1CCCCC1	.	.	2%	.	.	.
Cn1c(=O)c2ncn(CC(=O)Nc3ccc4c5c(cccc35)CC4)c2n(C)c1=O	2	32µM*	9%	-3%	-5	-5%
O=C(NCc1ccc(F)cc1)c1cc(-c2ccncc2)nc2ccccc12	-1	1%[15.4 µM]	-1%	-19%	-12	?
Oc1ccccc1Nc1nc(NCc2ccccc2)c2ccccc2n1	-5	2%[15.4 µM]	1%	?	-79*	-3%
CC(C)(C)c1nnc(N/N=C/c2cc(Br)ccc2O)n(N)c1=O	2	-6%	1%	28µM*	-88*	0%
CCCOc1ccc(C(=O)Nc2ccc3oc(-c4ccncc4)nc3c2)cc1	.	.	1%	.	-6	.
CC(=O)Nc1ccc(NC(=O)C2Cc3ccccc3N2C(=O)c2ccccc2)cc1 (stereo not given)	.	.	0%	.	-5	.
CCN1C(=O)CS/C1=N\S(=O)(=O)c1ccc(Cl)cc1	1	4%[15.4 µM]	2%	1%	-12	-1%
C=CS(=O)(=O)c1ccc(Oc2ccc(S(=O)(=O)C=C)cc2)cc1	-45*	5%	1%	-3%	-29	-5%
O=C(C1CCCN(Cc2ccc3c(c2)OCO3)C1)N1CCCC1 (stereo not given)	-34*	-22%	2%	-8%	8	0%
O=C(O)CCCNc1cc(N2CCN(C(=O)c3ccco3)CC2)c2noc3c2c1C(=O)c1ccccc1-3	0	-48%	-8%	?	-65*	35µM*
NS(=O)(=O)c1ccc(NC(=O)CSc2ncnc3ccccc23)cc1	1	?	?	-1%	-6	-17%
CCN(CC)C(=O)CSc1nc(C)cc(-c2cccs2)c1C#N	-34*	7%	?	17%	8	1%
Cn1c(=O)cc(SCC(=O)N2CCOCC2)c2ccc(Cl)cc21	-1	?	4%	-19%	22	-2%
CCC(Sc1nnc(-c2ccc(F)cc2)c(-c2ccc(F)cc2)n1)C(=O)NC1CCCC1 (stereo not given)	.	.	?	.	-34	.
CC(=O)Nc1ccc(Nc2nc3ccc(C)cc3n3nnnc23)cc1	.	.	2%	.	2	.
CCOc1ccc(NC(=O)Cn2c(=O)n(-c3ccc(C)cc3)c(=O)c3cc(OC)c(OC)cc32)cc1	.	.	1%	.	.	.
COc1ccc([N+](=O)[O-])cc1N(CC(O)CN1CCCC1)S(=O)(=O)c1ccc(C)cc1 (stereo not given)	0	?	-1%	4%	-66*	2%
COc1ccccc1C(=O)Nc1nnc(SCc2cc(=O)c3ccccc3[nH]2)s1	.	.	1%	.	-16	.
NC(=O)c1cc[n+](CC2=C(C(=O)[O-])N3C(=O)[C@@H](NC(=O)Cc4cccs4)[C@H]3SC2)cc1	.	.	.	.	-12	.
SMILES	CCT modulator	gsp ag	RXFP1 ag	gsp antagonist	RXFP1 antagonist	MmCpn inh
NC(=O)/C=C/C(=O)Nc1ccc(Cl)cc1	2	3%[15.4 µM]	-1%	-3%	7	1%
Cc1cccc(OCc2nc(C#N)c(N3CCCC3)o2)c1	-30*	-5%[15.4 µM]	0%	-6%	-5	6%
COc1ccc(Cl)cc1-n1cc(-c2ccccc2)nc1SCC(=O)Nc1ccc(C)cc1	.	.	0%	.	0	.
CC(=O)c1ccc(N2CCN(CC(O)COC(c3ccccc3)c3ccccc3C)CC2)cc1 (stereo not given)	0	-29%[15.4 µM]	-6%	?	-28	-2%
COc1ccc(NC(=O)C2CCCN2c2nn3c(=O)cc(C)nc3s2)cc1 (stereo not given)	1	22µM*	?	13%	6	-3%
CCn1cc([N+](=O)[O-])c(C(=O)N2N=C(c3cccc4ccccc34)CC2c2ccccc2O)n1 (stereo not given)	-3	14%	1%	28µM*	-2	-3%
Cc1ccccc1-c1nnn(Cc2cccc(S(=O)(=O)N3CCOCC3)c2)n1	1	3%	1%	35µM*	1	0%
Cc1ccc(C(=O)OC2OC(=O)C(Cl)=C2N2CCOCC2)cc1 (stereo not given)	-50*	-1%[15.4 µM]	0%	6%	7	3%
O=C(CCS(=O)(=O)c1ccc2c(c1)NC(=O)CO2)NCCc1ccccc1	1	-5%	2%	12%	0	0%
Cc1cccnc1Nc1ncnc(N)c1[N+](=O)[O-]	1	1%[15.4 µM]	3%	9%	-11	3%
COc1ccc(N2C(=O)C3CCCN3C2c2ccc(C)o2)cc1 (stereo not given)	-2	-6%	3%	50µM*	.	3%
CCCCNc1c(-c2cccc(-c3cc(C(C)=O)cs3)c2)nc2cc(C)ccn12	-3	22%	-1%	32µM*	.	1%
NC(=O)c1nsc(C(=O)N(c2ccc(Cl)cc2)C(C(=O)NCC2CCCO2)c2cccs2)c1N (stereo not given)	1	-16%	2%	?	-62*	4%
CCCN1CCN(c2ncnc3sc(C(=O)Nc4c(C)cc(C)cc4C)c(C)c23)CC1	.	.	3%	.	.	.
CC(=O)c1ccc(N2CCN(CC(O)COC(c3ccccc3)c3ccccc3)CC2)cc1 (stereo not given)	-1	?	-3%	-20%	-79*	0%
Cc1ccc2oc(-c3cc(NC(=O)CC(C)C)ccc3Cl)nc2c1	.	.	9%	.	-19	.
COc1cc2nc(Cl)nc(N)c2cc1OC	.	.	.	.	4	.
CCc1cccc(CC)c1NC(=O)CCS(=O)(=O)c1ccc(Br)s1	.	.	5%	.	.	.
CN(C)CCCNc1cc(C(C)(C)C)nc2c(-c3ccccc3)cnn12	0	?	0%	1%	-61*	-2%
COc1ccc(OCc2cc(C(=O)N3CCCCCCC3)no2)c(Cl)c1	-1	?	-1%	-10%	-13	1%
CC1CC(C)CN(S(=O)(=O)c2ccc(C(=O)Nc3nnc(-c4cccs4)o3)cc2)C1 (stereo not given)	0	-9%	-1%	?	-8	2%
